Measured values as given in PubChem BioAssay (NCI).
The panel holds about 79,000 compounds, 15% with a hit somewhere; the sample as a whole holds those more often. Calls of active or inactive are those of the source. No stated cut-off is given here; in the data, active means growth inhibition above about 70%; inactive means the rest.

What was measured:
[1] = NCI Yeast Anticancer Drug Screen. Data for the rad52 strain (AID 147);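 further: 0% = growth of vehicle-treated control cultures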; details: S. cerevisiae rad52 mutant growth inhibition, stronger effect = higher value
How it was run: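 Read-out: growth inhibition versus vehicle-treated controls. Cells were a DNA repair-deficient yeast strain treated with compounds.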

[2] = NCI Yeast Anticancer Drug Screen. Data for the wt1 strain (AID 149);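 further: 0% = growth of vehicle-treated wt1 cultures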; details: S. cerevisiae wt1 strain (SPY 50644) growth inhibition, stronger effect = higher value
How it was run: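 Each compound is tested on wt1 yeast and the loss of growth versus vehicle gives the inhibition value.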

[3] = NCI Yeast Anticancer Drug Screen. Data for the rad50EPP+ strain (AID 151);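 further: 0% = growth of vehicle-treated control cultures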; details: S. cerevisiae rad50 mutant strain, stronger effect = higher value
How it was run: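 Growth inhibition read against vehicle controls in rad50EPP+ yeast, a strain altered in DNA damage repair, after compound exposure.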

[4] = NCI Yeast Anticancer Drug Screen. Data for the mgt1 strain (AID 153); details: S. cerevisiae mgt1 mutant growth inhibition, stronger effect = higher value
How it was run: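 mgt1 yeast grown with test compound; read-out is growth inhibition versus vehicle-treated cultures.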

[5] = NCI Yeast Anticancer Drug Screen. Data for the rad50 strain (AID 155);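 further: 0% = growth of vehicle-only cultures of the same strain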; details: S. cerevisiae rad50 strain growth inhibition, stronger effect = higher value
How it was run: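 Vehicle-treated cultures provide the reference for the growth inhibition reported for compound-exposed, repair-deficient yeast.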

[6] = NCI Yeast Anticancer Drug Screen. Data for the mec2-1 strain (AID 157); details: S. cerevisiae mec2-1 strain, stronger effect = higher value
How it was run: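 Yeast mec2-1 mutant treated with compound. Readout: growth inhibition vs vehicle controls.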

[7] = NCI Yeast Anticancer Drug Screen. Data for the rad14 strain (AID 159);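 further: 0% = growth of vehicle-treated control cultures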; details: S. cerevisiae rad14 strain growth inhibition, stronger effect = higher value
How it was run: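 Inhibition of growth is reported for a repair-deficient yeast mutant following compound treatment, calculated relative to cultures that received vehicle.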

[8] = NCI Yeast Anticancer Drug Screen. Data for the sgs1 mgt1 strain (AID 161);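 further: 0% = growth of cultures given vehicle only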; details: S. cerevisiae sgs1 mgt1 strain, stronger effect = higher value
How it was run: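 Read-out: growth inhibition vs vehicle controls. Cells: mutant yeast strain deficient in DNA damage repair.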

[9] = NCI Yeast Anticancer Drug Screen. Data for the CLN2oe strain (AID 163);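 further: 0% = growth of vehicle-only control cultures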; details: S. cerevisiae CLN2oe strain, stronger effect = higher value
How it was run: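 Read-out: yeast growth inhibition, expressed relative to vehicle-only controls. The strain bears an engineered cell-cycle alteration.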

[10] = NCI Yeast Anticancer Drug Screen. Data for the cln2 rad14 strain (AID 165);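 further: 0% = growth equal to vehicle treated cultures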; details: S. cerevisiae cln2 rad14 strain, stronger effect = higher value
How it was run: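 cln2 rad14 yeast strain; compound exposure; growth inhibition read vs vehicle controls.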

[11] = NCI Yeast Anticancer Drug Screen. Data for the bub3 strain (AID 167); details: S. cerevisiae bub3 mutant strain, stronger effect = higher value
How it was run: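 Mutant yeast screening strain plus compound; vehicle-treated cultures serve as the 0% inhibition reference.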

[12] = NCI Yeast Anticancer Drug Screen. Data for the wt2 strain (AID 169); details: S. cerevisiae wt2 strain growth inhibition, stronger effect = higher value
How it was run: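 Read-out: growth inhibition versus vehicle-treated control cultures after compound exposure of the yeast strain.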

[13] = NCI Yeast Anticancer Drug Screen. Data for the mlh1 strain (AID 171);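 further: 0% = growth of vehicle-treated control cultures of the same strain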; details: S. cerevisiae mlh1 strain growth inhibition, stronger effect = higher value
How it was run: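 Read-out: growth inhibition versus vehicle controls. Strain: engineered yeast with a defined DNA repair or cell cycle defect, compound-treated.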

[14] = NCI Yeast Anticancer Drug Screen. Data for the sgs1 strain (AID 173);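 further: 0% = growth of vehicle-only control cultures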; details: S. cerevisiae sgs1 mutant, stronger effect = higher value
How it was run: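 Read-out: yeast growth inhibition relative to vehicle controls, following compound exposure of a strain with a defined DNA repair/cell cycle alteration.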

[15] = NCI Yeast Anticancer Drug Screen. Data for the mlh1 rad18 strain (AID 175); details: S. cerevisiae mlh1 rad18 strain growth inhibition, stronger effect = higher value
How it was run: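 Yeast w/ defined DNA-repair lesions; compound exposure; growth vs vehicle controls → % inhibition.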

[16] = NCI Yeast Anticancer Drug Screen. Data for the rad18 strain (AID 177); details: S. cerevisiae rad18 mutant growth inhibition, stronger effect = higher value
How it was run: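 Readout: growth inhibition vs vehicle controls. Cells: genetically altered yeast strain, DNA repair defect.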

[17] = at 5.0 µM (retest, dose inferred, filed as 0.5)
[18] = at 50.0 µM (retest, dose inferred, filed as 5.0)

Measured: growth inhibition

O=C1c2cccc3cccc(c23)C(=O)N1CCNCCN1C(=O)c2cccc3cccc(c23)C1=O
inactive: [1]; at 1.2 µM 1% | [1]; at 3.7 µM 3% | [1]; at 11.0 µM 5% | [1]; at 33.0 µM 14% | [1]; at 100.0 µM 34% | [2]; at 1.2 µM 0% | [2]; at 3.7 µM 0% | [2]; at 11.0 µM -1% | [2]; at 33.0 µM 1% | [2]; at 100.0 µM 5% | [3]; at 1.2 µM -1% | [3]; at 3.7 µM 0% | [3]; at 11.0 µM 0% | [3]; at 33.0 µM 2% | [3]; at 100.0 µM 10% | [4]; at 1.2 µM -3% | [4]; at 3.7 µM 0% | [4]; at 11.0 µM -1% | [4]; at 33.0 µM 1% | [4]; at 100.0 µM 2% | [5]; at 1.2 µM 1% | [5]; at 3.7 µM 3% | [5]; [17] 19% | [5]; at 11.0 µM 6% | [5]; at 33.0 µM 21% | [5]; at 100.0 µM 53% | [6]; at 1.2 µM -3% | [6]; at 3.7 µM -4% | [6]; [17] 6% | [6]; at 11.0 µM -3% | [6]; at 33.0 µM 2% | [6]; [18] 4% | [6]; at 50.0 µM 26.4% | [6]; at 100.0 µM 5% | [7]; at 1.2 µM 0% | [7]; at 3.7 µM 1% | [7]; at 11.0 µM 0% | [7]; at 33.0 µM -1% | [7]; at 100.0 µM 4% | [8]; [17] 5% | [8]; [18] 10% | [8]; at 50.0 µM 15.5% | [9]; at 1.2 µM -1% | [9]; at 3.7 µM -2% | [9]; at 11.0 µM 4% | [9]; at 33.0 µM -1% | [9]; at 100.0 µM -1% | [10]; [17] 6% | [10]; [18] 6% | [10]; at 50.0 µM 15.9% | [11]; at 1.2 µM 0% | [11]; at 3.7 µM 1% | [11]; [17] 2% | [11]; at 11.0 µM -2% | [11]; at 33.0 µM -4% | [11]; [18] 1% | [11]; at 50.0 µM 0.65% | [11]; at 100.0 µM -3% | [12]; at 1.2 µM 0% | [12]; at 3.7 µM 0% | [12]; at 11.0 µM 0% | [12]; at 33.0 µM 1% | [12]; at 100.0 µM 5% | [13]; at 1.2 µM 0% | [13]; at 3.7 µM -3% | [13]; at 11.0 µM -1% | [13]; at 33.0 µM 0% | [13]; at 100.0 µM 2% | [14]; at 1.2 µM -1% | [14]; at 3.7 µM -2% | [14]; at 11.0 µM -1% | [14]; at 33.0 µM -1% | [14]; at 100.0 µM 4% | [15]; [17] 4% | [15]; [18] 18% | [15]; at 50.0 µM 7.55% | [16]; at 1.2 µM -3% | [16]; at 3.7 µM -2% | [16]; at 11.0 µM -1% | [16]; at 33.0 µM -1% | [16]; at 100.0 µM 6%
active: [5]; [18] 84% | [5]; at 50.0 µM 86.1%
